# About 2,100 (0.66%) of roughly 320,000 compounds were called active. Inconclusive results (about 53%) are left out. Calls come from the whole dose curve; as a rule, active = well fitted inhibition curve with a large enough effect in the signal ratio, with a control signal flat (not every such curve was filed as active); inconclusive = small, poorly fitted or top-dose-only effect, or effect the other way, or a change in a side signal; inactive = flat fitted curve, though single readings scatter; the % refers to the signal ratio. The entries come from a sample that favours actives as a whole.
# Assay: qHTS Assay for Lipid Storage Modulators in Drosophila S3 Cells;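 for cell number change: cells counted by Cell Tracker Red CMTPX staining in the red channel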; for lipid storage change, negative = inhibition: % is set by controls: 0 for no effect and ±100 for the full control effect
# Conditions: BODIPY lipid droplet fluorescence, 18-24 h, cells fed with added oleic acid; cell number change: measured here: cell count max response; series mostly up to 46.1 µM; lipid storage change, negative = inhibition: at the top concentration
# Outline: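 Laser-scanning cytometry quantifies lipid droplet accumulation (500–530 nm total intensity; droplet/cell object ratio) in oleic acid-fed (400 uM added) Drosophila S3 cells treated with a concentration series. 20 uM Triacsin C defined 100% inhibition.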
# Potency is the fitted concentration of half-maximal effect.
Compound,outcome,"lipid storage change, negative = inhibition",cell number change,Potency
Cc1ccc(/C=N/NC(=O)c2csc3c2CCCC3)cc1,–,–,-23.6%,16.4 µM (active)
O=C(Nc1cccc(C(F)(F)F)c1)c1ccc(-n2cncn2)nc1,–,-0.0627% (inactive),5.24%,–
COc1ccc(C)cc1NC(=O)c1ccccc1NS(=O)(=O)c1cccc2cccnc12,–,1.11% (inactive),-4.79%,–
Cc1cc(C)c2c(N)c(C(=O)NC3CC3)sc2n1,inactive,–,14.6%,–
COc1ccc(CCNC(=O)c2ccc3c(c2)NC(=O)C(CSCc2cc(C)ccc2C)N3)cc1OC (configuration not stated),–,–,3.36%,23.1 µM (active)
COc1ccc(/C=N/NC(=O)c2cccc(Br)c2)cc1CSc1ccccn1,–,11% (inactive),25.3%,–
COc1cc(N)c(Br)cc1C(=O)O,–,9.6% (inactive),–,–
Cc1cccc(C(=O)NNc2ncnc3c2cnn3C)c1,–,-6.2% (inactive),3.73%,–
COP(=O)(OC)C(Nc1cc(Cl)cc(Cl)c1)c1cccc(O)c1 (configuration not stated),–,-23% (inactive),-20.9%,–
Cc1c(CN2CCCC(C(=O)c3cccc(OC(C)C)c3)C2)c(=O)n(-c2ccccc2)n1C (configuration not stated),–,5.83% (inactive),1.94%,–
COc1ccc(NC(=O)C2=CC(c3ccc(C)cc3)=NS(=O)(=O)N2C)cc1,–,–,4.61%,5.17 µM (active)
CC1=C(C(=O)NC2CCCc3c2cnn3-c2cc(F)cc(F)c2)OCCO1 (configuration not stated),inactive,–,4.32%,–
CCOC(=O)c1sc2nc(C)nc(SCC(=O)NC(C)CCc3ccccc3)c2c1C (configuration not stated),inactive,–,–,–
COc1ccc(OCC(=O)OCC(=O)NC2CCCCC2C)cc1 (configuration not stated),–,-7.59% (inactive),5.06%,–
COc1ccc(NC(=O)CCCNC(=O)Cn2cnc3sc(C)c(C)c3c2=O)cc1OC,inactive,–,19.7%,–
CCC(=O)Oc1ccc2oc(=O)cc(C)c2c1,–,12.6% (inactive),-1.41%,–
CN1CCS/C1=C/C=C1\SC(=S)N(CC(=O)O)C1=O,–,13.2% (inactive),-4.93%,–
O=C(O)CCc1ccc(-c2cccs2)n1NC(=O)c1ccc(O)cc1,–,10.7% (inactive),6.61%,–
COCCNC(=O)CSc1nc2ccccc2c(=O)n1CCC(=O)NCCc1ccc(OC)c(OC)c1,–,-6.85% (inactive),-7%,–
CCCCCCSc1cccc(-c2nc3cc(C)ccn3c2NC2CCCCC2)c1,–,-7.42% (inactive),-11.8%,–
CC(=O)Nc1cc(C(F)(F)F)ccc1N1CCOCC1,–,1.01% (inactive),3.32%,–

Compound,outcome,"lipid storage change, negative = inhibition",cell number change,Potency
CCOC(=O)c1cc(-c2ccccc2)n(Cc2cc(CC)no2)n1,–,–,-3.23%,18.4 µM (active)
O=C1CN(C(=O)COC(=O)Cc2ccsc2)c2ccccc2N1,–,3.29% (inactive),4.09%,–
COc1ccc(CNC(=O)c2noc(C(C)C)c2[N+](=O)[O-])cc1,–,-2.76% (inactive),2.44%,–
Nc1nonc1-n1nnc(C(=O)N/N=C/c2ccc(OCc3ccccc3)cc2)c1CN1CCCCC1,inactive,–,–,–
COCCNCc1ccccc1,–,–,-17.8%,18.4 µM (active)
CCOC(=O)c1ccc(-c2ccc(/C=N/NC(=O)CN(c3ccccc3Br)S(C)(=O)=O)o2)cc1,–,–,-15.9%,9.2 µM (active)
COc1ccc(OC)c(NC2c3ncccc3C(=O)N2Cc2ccco2)c1 (configuration not stated),inactive,–,–,–
COc1ccc(NC(=O)/C(C#N)=C/c2cccnc2)c(OC)c1,inactive,–,-14.9%,–
Cc1ccc(C)c(NC(=O)c2cc[n+](C)cc2)c1,inactive,–,-24.7%,–
CC(NC(=O)C1CCCCC1)C(=O)NC1=NCCS1 (configuration not stated),–,–,-6.79%,20.6 µM (active)
CC(=O)/C(=N/Nc1ccc(Br)cc1)Sc1cccc2cccnc12,–,-13% (inactive),-2.71%,–
Cc1[nH]n(-c2ccccc2)c(=O)c1N=Nc1ccccc1C(=O)N1CCOCC1,–,12.8% (inactive),-24.3%,–
CCCOc1ccc(C(=O)O)cc1,–,-24.9% (inactive),0.594%,–
c1ccc(N2CC[N+]3(CCCC3)CC2)nc1,inactive,–,0.943%,–
Cc1ccc(-n2cc(S(=O)(=O)c3ccc(C)cc3)[nH]c2=O)cc1,inactive,–,12.8%,–
O=c1[nH]c2ccccc2nc1/C=C/c1ccc(F)cc1,–,–,28.9%,9.2 µM (active)
Cc1ccc(C(=O)c2c(NC(=O)CSc3nnc(N)s3)sc3c2CCCC3)cc1,–,–,-2.02%,18.4 µM (active)
O=C(Nc1ccc(Cl)cc1N1CCOCC1)C1CC1,inactive,–,-0.587%,–
N#Cc1c(OCC(=O)c2ccccc2)nc2c(c1-c1ccco1)CCc1ccccc1-2,–,–,-13%,8.2 µM (active)
COc1ccc(S(N)(=O)=O)cc1-c1nnc2c3ccccc3c(C)nn12,–,-0.656% (inactive),-15.7%,–
Cc1ccc(-n2nc(C)c(C(=O)N3CCN(C(=O)c4ccco4)CC3)c2-n2cccc2)cc1,–,–,-18.3%,16.4 µM (active)

Compound,outcome,"lipid storage change, negative = inhibition",cell number change,Potency
CC(=O)Cc1nsc(NC(=O)c2ccc(-c3cc(Cl)ccc3Cl)o2)n1,–,12.3% (inactive),15.1%,–
CC(C)CC(=O)Nc1cccc(-c2nc3ncccc3o2)c1,–,8.93% (inactive),-6.34%,–
OC(CN1CCN(Cc2ccccc2)CC1)c1ccc(F)cc1 (configuration not stated),–,2.63% (inactive),22.1%,–
COc1ccc(S(=O)(=O)Nc2c(C)n(C)n(-c3ccccc3)c2=O)cc1Br,–,16.7% (inactive),-3.28%,–
O=C(c1ccco1)N1CCN(c2cc(=O)n(-c3ccc(Cl)cc3)c(=O)[nH]2)CC1,inactive,–,–,–
O=C(CN1C2CCCC1CC(NC(=O)c1ccco1)C2)Nc1ccccc1C(F)(F)F (configuration not stated),–,6.75% (inactive),1.61%,–
Cc1c(C(=O)NCC2COc3ccccc3O2)oc2ccc(S(=O)(=O)N3CC(C)CC(C)C3)cc12 (configuration not stated),inactive,–,0.959%,–
CCC(C)(C)NC(=O)CN(Cc1ccc2c(c1)OCO2)C(=O)CCC(=O)Nc1ccccn1,inactive,–,–,–
COC(=O)c1ccc(Cc2ccc(C(=O)OC)o2)o1,–,9.86% (inactive),11%,–
COCCNC(=O)CN(C(=O)Cn1nnc2ccccc21)c1ccc(C)c(F)c1,–,9.15% (inactive),-2.04%,–
CC(CC(=O)O)CC1=NS(=O)(=O)c2ccccc2N1 (configuration not stated),–,–,-6.45%,13 µM (active)
CN(Cc1c(F)cccc1Cl)C(=O)CNC(=O)c1cccs1,inactive,–,-5.78%,–
O=[N+]([O-])c1cc(S(=O)(=O)N2CCCCCC2)ccc1Cl,–,-17.4% (inactive),-8.42%,–
COC(C(=O)Nc1ccnn1C1CCN(Cc2nccs2)CC1)c1ccccc1 (configuration not stated),–,–,-27.2%,18.4 µM (active)
COc1cc(NC(=O)c2cccc([N+](=O)[O-])c2)ccc1NC(=O)c1ccco1,–,-17.8% (inactive),-8.46%,–
NC(=NCCc1ccccc1)NS(=O)(=O)c1ccccc1,–,5.72% (inactive),16.5%,–
COCCCNc1nc(-c2ccc(Cl)cc2)nc2ccccc12,inactive,–,–,–
CCCN(CC(=O)Nc1ccccc1OC)C(=O)C1CCCC1,–,–,–,3.66 µM (active)
Cc1ccc(S(=O)(=O)N2CCCCC2)cc1C(=O)N1CCN(c2ccccn2)CC1,–,7.29% (inactive),–,–
O=C(NNC(=S)NC1CC2C=CC1C2)c1cccnc1 (configuration not stated),–,2.66% (inactive),2.14%,–
Cn1c2c(c(=O)n(C)c1=O)C(NC(=O)c1ccco1)(C(F)(F)F)C(=O)N2 (configuration not stated),–,9.46% (inactive),6.96%,–

# From PubChem BioAssay AID2685 (National Center for Advancing Translational Sciences (NCATS), 2010)
